From publication PMC12136788
Over roughly 24,000 sequences, “enrichment r” has its median near 0.99; the highest 2% begin near 3.7. Only a sample is shown.

B1: chr4:42003652:42003653:+_ENSG00000014824_ENST00000513699|hu_hu|motif|central (ssRNA)
RNA: GGGAGUUCUACAGUCCGACGAUCGGUACCAAUAUAUGGAUGACUACAGGGAACCAUGUUUGAAAAGCUUCCAAAUGUCACGGAAUUCUGCCACUCCUGGCGGUCGCUGGGAUUACAGGCCGCCGCCCUGCAUCGCAGACGGAGCAACAGAGGAUUGAGCAUCA
B2: 22790091_22790211_509_ncRNA_ENSMUSG00000026784_ENSMUST00000139472|mouse|control|control (ssRNA)
RNA: GGGAGUUCUACAGUCCGACGAUCAUGACUGGAGUUUGAUGAAGAAAGAACUGACUACUCAGACACCUGUCUCCCCACCGUGUGUGACACACACUAUAAGUCCCUCAGUAAUGAUGACAAUGUCUUGUAUCCUCUUCAUUUUUACAACAGAGGAUUGAGCAUCA
B3: chr2:202488911:202488912:-_ENSG00000155755_ENST00000286196|hu_mus|hu_hu_hu_mus_False|88_98 (ssRNA)
RNA: GGGAGUUCUACAGUCCGACGAUCAUUGAAACAUUUUCAUAAUAUUGAGAGAUGUUUUCAGCAUUAUGUAACAAAAGCUCAAUUGUAAAUACAUGUAUCUUAUAAAAAUACACUUAAAAACACGAGUGGGGAGCGCAGGCGCCACAACAGAGGAUUGAGCAUCA
B4: chr16:94690476:94690477:+_ENSMUSG00000040785_ENSMUST00000117648|mus_mus|motif|central (ssRNA)
RNA: GGGAGUUCUACAGUCCGACGAUCAGAAAUGUAAUGUAUUCAAGGUUCACAUGUCUGUAUUUGCCACUGCCUACAGGUCACGGAAAAUACCUAGUUUUUGAAUAGUUUCUAAUACAGUUAGCUUGUUUUCAGGCCACAUUACAACAACAGAGGAUUGAGCAUCA
B5: chr13:90237973:90237974:+_ENSMUSG00000012422_ENSMUST00000161568|mus_hu|FALSE|FALSE (ssRNA)
RNA: GGGAGUUCUACAGUCCGACGAUCAAGCACAGGUACAUAUAAGCAGCAAGAUUACAGUCAAUAGACUCUGAAAAUUGAAAAUGGCAGACAUAGCGAGGCCGGCGAUGCCGCAGCCACAUCACCCUUCCGGGGCUCAGGCGGAAGCAACAGAGGAUUGAGCAUCA
B6: chr1:163112212:163112213:-_ENSG00000143248_ENST00000313961|hu_hu|hu_hu_hu_mus_False|1_58 (ssRNA)
RNA: GGGAGUUCUACAGUCCGACGAUCUUUUAUUAUCAGUAAGAGUGAGUUACAUACUAGGCAAAGUAUUGGAUACAAUAUUCUAAAGAUAAACACUAUUGGUCCAGAAUUUAAAACUUUAUGAGCGAAGUGCUGGCACAGGAUUUACAACAGAGGAUUGAGCAUCA
B7: chr7:7679991:7679992:-_ENSG00000106399_ENST00000396682|hu_hu|hu_hu_hu_mus_False|48_88 (ssRNA)
RNA: GGGAGUUCUACAGUCCGACGAUCUGGGAUGAAUCUUUUCCAGCUUCCCUACGAAGCACACGGGCCGGUCGAUAUACUGUGGUAACAUGCCGGCGUUGACGCGCGCUUUGGGGAGCUGCAUUAUGUCCUCCAUGAUUCUGCCGCCAACAGAGGAUUGAGCAUCA
B8: chr9:56909451:56909452:+_ENSMUSG00000032290_ENSMUST00000034832|mus_hu|motif|central (ssRNA)
RNA: GGGAGUUCUACAGUCCGACGAUCCAUAAGUGCACACACACACACACACAGAAUGACAGAAAGGACUGGAAUACACGCCCGGCUUAUAAACGUGCUUGGCACUCAGGACGAUCUCUAGAAUAUGUAACUUGGUCAAGCUCUCUGCAACAGAGGAUUGAGCAUCA
B9: 62695852_62700603_289_3pUTR_ENSMUSG00000042211_ENSMUST00000048688|mouse|control|control (ssRNA)
RNA: GGGAGUUCUACAGUCCGACGAUCAGCUUCCGAGAGAGGCAUUCCAUGCACAUGAUGUCCUGUAGUGGCAGGUACCUGAAGAUAUGACAGAGCACUUCAUGUGACAGCUGGUUCAUGUAGUCCUUCUCUUCAUCGGCUGUCAUUCAACAGAGGAUUGAGCAUCA
B10: chr7:151048522:151048523:+_ENSG00000013374_ENST00000566856|hu_mus|hu_hu_hu_mus_True|58_78 (ssRNA)
RNA: GGGAGUUCUACAGUCCGACGAUCCUGUUUCUUAUUUAUUACGAUCUUGAUGUAAUUUUCUUGAAGUCCGAAAGUUUCAGCUAUUUUACACCUCAGGUCUCUACCAGUGACAUGCAAGCGGGUCUCCAACAAGCUUUUCUUAUCCAACAGAGGAUUGAGCAUCA
B11: chr14:78183846:78183847:+_ENSG00000119705_ENST00000557342|hu_hu|hu_hu_hu_mus_False|18_108 (ssRNA)
RNA: GGGAGUUCUACAGUCCGACGAUCUCUGUCUCAAAAAUCUUCAUCAGAUGUUUGAGCUCCGUGCAAAGCCUUUGCUCUUUGAGCUUGAACGUGGAUCUAUGGGAGGGAAAGCACUGUAUUUUCCUGUAAUUUUUUUUUUAAAGACAACAGAGGAUUGAGCAUCA
B12: chr1:220276048:220276049:+_ENSG00000067704_ENST00000302637|hu_hu|hu_hu_hu_mus_True|78_108 (ssRNA)
RNA: GGGAGUUCUACAGUCCGACGAUCGCAAACAGCUUCAUUGGCGGGAAUUGUCCAAGGUUGUGUGGUCCAAACUAAAACGCUAACAGGGGAUGAGGCAUCUGUAAGAGACUCCAACUUCGGAGGAGGUCUCAGGAGGGGGAAUCUCAACAGAGGAUUGAGCAUCA
B13: 27242051_27281840_773_CDS_ENSMUSG00000009621_ENSMUST00000056176|mouse|control|control (ssRNA)
RNA: GGGAGUUCUACAGUCCGACGAUCCAGCUCACUGUUUCUUAGUCCAAAUUUGUCAUGGCAGACUUUGAGGAAGGUGCGAAUAUUCUUCAGACACAAGAACUGGGACAUCUGCGGCCGGAAGUUGAUGUCCUUAAGGUCGAUGGACAACAGAGGAUUGAGCAUCA
B14: chr20:43533646:43533647:+_ENSG00000166913_ENST00000353703|hu_mus|FALSE|FALSE (ssRNA)
RNA: GGGAGUUCUACAGUCCGACGAUCGAAAUUCAGCGCCAGGCCGAGGCGAAUCGGGUGUGUAGGCUGCAUUUCUUUCUUGCUGAUUUCAAAUGCUUCUUGGUAAGCCUGCUGGGAGUUGGACACCGUGGUUUGUUUAUUUUCUCCCAACAGAGGAUUGAGCAUCA
B15: chr1:171751117:171751118:+_ENSG00000010165_ENST00000361735|hu_hu|motif|central (ssRNA)
RNA: GGGAGUUCUACAGUCCGACGAUCCUUUUAGGUAAGAGGUUCAUGUUCCUACUGCCGAAGCUGCGUUUUCAAGACUCCCCGGUUCCCUGUGAGAUACCAUUUGAGGAGCUUGCCCACCACACGCAGGCUCCGGGACACUGCAGUCAACAGAGGAUUGAGCAUCA
B16: chr10:120833061:120833062:-_ENSG00000107581_ENST00000369144|perfect_dup|motif|central (ssRNA)
RNA: GGGAGUUCUACAGUCCGACGAUCUUGGGACUCUUCUUUAGCAGCUUCUGUUUUUUCCUCUGCUAAUUUCAAAUAUGCCCGGACAACAUCUUCUAAAGAUUUAAUGUUUACCUGUUGGCAUAUGUUCUUAUAUUGAUAUAACCCCAACAGAGGAUUGAGCAUCA
B17: 18861418_18861648_5666_CDS_ENSG00000157106_ENST00000446231|human|control|control (ssRNA)
RNA: GGGAGUUCUACAGUCCGACGAUCCAGCCUAGGGUCAUCCUCAUCUAAAGGAAUUUGACCAGCGUUGAGUUUAAGGAAAGUAAAGUAUGCACUGCAAGAGAGUUUGUACAGGCUGAAUAUUCUAUCUACAACUUUCCUCCACACCAACAGAGGAUUGAGCAUCA
B18: chr11:48615247:48615248:+_ENSMUSG00000020372_ENSMUST00000020640|perfect_dup|FALSE|FALSE (ssRNA)
RNA: GGGAGUUCUACAGUCCGACGAUCUCCAUCCCAGGAGCCUGAGAGGGCAAACUGGCCAUCUGAGGAGAUAACCACAUCACUAACAAAGUGGGAGUGACCCCGCAGAGCACGCUGUGGAAUUCCAUAGUUGGUCUCAUCCCUGGUCAACAGAGGAUUGAGCAUCA
B19: chr5:110835399:110835400:-_ENSG00000164211_ENST00000296632|hu_hu|motif|central (ssRNA)
RNA: GGGAGUUCUACAGUCCGACGAUCUGAGAGCCUGUCUCAAAAUUUAAAAAAAAAAAAGUGAAAAUGCCCUCUCUUAGAUAGCGGUUUACUUUAGGAAUAAAACCAAACAUUGUACUAGUGAACCAAAAACAUUUCAAAUUUUUCCAACAGAGGAUUGAGCAUCA
B20: chr1:39494564:39494565:+_ENSG00000168653_ENST00000372967|hu_hu|hu_hu_hu_mus_True|68_78 (ssRNA)
RNA: GGGAGUUCUACAGUCCGACGAUCAUGCAUUCGCCUCAUCGUUUUGUACCGAAGCAAACACUCUACGAAAUCAUCAUACUCUAUCUUGCACUCCUUUUUCGCCCGGGUCCCACCGAUCCCGUGUGCACACUCUAUCCACUCUUUCAACAGAGGAUUGAGCAUCA
B21: chr14:66974463:66974464:+_ENSMUSG00000022044_ENSMUST00000074523|mus_hu|mus_mus_mus_hu_False|18_58 (ssRNA)
RNA: GGGAGUUCUACAGUCCGACGAUCUUGUAGGACGACUUAUUCAGGGGAUCGGCCAGGAAGCAGGAGCAGAACAAGGACACUAGUGGGAGCUCCUUCAUCUUCUCUUUGUAGGCAGCAAGAGUCAUGUUUCUGGGAUCUGGUGGCCAACAGAGGAUUGAGCAUCA
B22: chr5:125866394:125866395:-_ENSMUSG00000008348_ENSMUST00000136312|mus_hu|FALSE|FALSE (ssRNA)
RNA: GGGAGUUCUACAGUCCGACGAUCACAACUUUAUUGAAAGGAAAGUGCAAUGAAAUUUGUUGAAACCUUAAAAGGGGAAACUUAGACACCCCCCCUCAAGCGCAGGACCAAGUGCAGAGUGGACUCUUUCUGGAUGUUGUAGUCCAACAGAGGAUUGAGCAUCA

Biological target: T1, UNK ZnF1-3 (human, UniProt Q9C0B0 31-174)
T1 sequence: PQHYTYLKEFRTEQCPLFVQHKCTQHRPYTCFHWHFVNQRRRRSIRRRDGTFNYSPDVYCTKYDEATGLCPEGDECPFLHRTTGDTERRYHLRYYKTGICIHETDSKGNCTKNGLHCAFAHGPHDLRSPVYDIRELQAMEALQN
Assay: nsRBNS (natural sequence RNA bind-n-seq); RBNS binding buffer (assumed for nsRBNS): 25 mM Tris pH 7.5, 150 mM KCl, 3 mM MgCl2, 0.01% Triton X-100, 500 ug/ml BSA, 20 U/ml SUPERase-In, 4 C; UNK is unkempt and MSI1 is Musashi-1; names of the RNAs are library labels; protein concentration not given here; high values mean tight binding

Binder | binding signal [enrichment R]
B1 | 1.6
B2 | 0.985
B3 | 0.63
B4 | 0.656
B5 | 1.37
B6 | 1.29
B7 | 0.421
B8 | 1.4
B9 | 1.2
B10 | 0.64
B11 | 1.24
B12 | 1.64
B13 | 1.21
B14 | 0.604
B15 | 0.55
B16 | 0.789
B17 | 1.36
B18 | 1.14
B19 | 1.93
B20 | 0.667
B21 | 2.28
B22 | 1.57
